From PubChem BioAssay (NCATS)
Results filed as inconclusive are left out. Activity calls are given as the source filed them. Calls come from the whole dose curve; as a rule, active = well fitted inhibition curve with a large enough effect; inconclusive = small, poorly fitted or top-dose-only effect; inactive = flat fitted curve, though single readings scatter.

How the values were obtained:
Experiment in all cases: qHTS profiling for inhibitors of Plasmodium falciparum proliferation (AID 504749); note: nearly all actives have a fitted effect of over 60% in size
Settings in all cases: P. falciparum in erythrocytes, SYBR Green DNA, 72 h; series mostly up to 12.8 µM
CP238 = test system: CP238
Outline: (§1)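 P. falciparum-infected erythrocytes (0.3% parasitemia, 2.5% hematocrit final) were exposed to compounds for 72 h at 37 C in 5% CO2, then lysed with SYBR Green buffer overnight at room temperature; parasite DNA fluorescence was normalized to artemisinin and DMSO controls.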

CP247 = test system: CP247
Outline: as §1

CP250 = test system: CP250
Outline: as §1

CP252 = test system: CP252
Outline: as §1

CP260 = test system: CP260
Outline: as §1

CP262 = test system: CP262
Outline: as §1

CP265 = test system: CP265
Outline: as §1

CP268 = test system: CP268
Outline: as §1

CP269 = test system: CP269
Outline: as §1

CP286 = test system: CP286
Outline: as §1

CP291 = test system: CP291
Outline: as §1

CP305 = test system: CP305
Outline: as §1

CP325 = test system: CP325
Outline: as §1

CP329 = test system: CP329
Outline: as §1

CP335 = test system: CP335
Outline: as §1

DFO2036 = test system: DFO2036
Outline: as §1

DIV14 = test system: DIV14
Outline: as §1

DIV17 = test system: DIV17
Outline: as §1

DIV30 = test system: DIV30
Outline: as §1

ECU = test system: ECU
Outline: as §1

FAB9 = test system: FAB9
Outline: as §1

HB3 = test system: HB3
Outline: as §1

ICS = test system: ICS
Outline: as §1

JCK = test system: JCK
Outline: as §1

N140 = test system: N140
Outline: as §1

P93_24 = test system: P93_24
Outline: as §1

PAD = test system: PAD
Outline: as §1

PC15 = test system: PC15
Outline: as §1

PC26 = test system: PC26
Outline: as §1

PC49 = test system: PC49
Outline: as §1

SC27B = test system: SC27B
Outline: as §1

TAB109 = test system: TAB109
Outline: as §1

TAB113 = test system: TAB113
Outline: as §1

W2 = test system: W2
Outline: as §1

Measured: Potency
Potency is the fitted concentration of half-maximal effect.

C=CCOc1ccccc1OC[C@H](O)CNC(C)C
inactive: CP238 | CP247 | CP250 | CP252 | CP260 | CP262 | CP265 | CP268 | CP269 | CP286 | CP291 | CP305 | CP325 | CP329 | CP335 | DFO2036 | DIV14 | DIV17 | DIV30 | ECU | FAB9 | HB3 | ICS | JCK | N140 | P93_24 | PAD | PC15 | PC26 | PC49 | SC27B | TAB109 | TAB113
active: W2 1.14 µM
